According to PMC13494018:
Values without a mark were called inactive. How the calls were made is not given here.

Target: VTCN1, Q7Z7D3
Sequence (Q7Z7D3 whole entry): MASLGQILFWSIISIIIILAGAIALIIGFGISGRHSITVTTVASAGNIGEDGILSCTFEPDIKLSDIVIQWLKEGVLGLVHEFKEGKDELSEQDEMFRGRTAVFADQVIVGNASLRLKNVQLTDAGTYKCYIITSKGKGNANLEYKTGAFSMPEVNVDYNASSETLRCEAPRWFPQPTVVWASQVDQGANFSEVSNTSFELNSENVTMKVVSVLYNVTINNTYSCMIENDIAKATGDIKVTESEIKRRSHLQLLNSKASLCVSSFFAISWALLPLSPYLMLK

Row | Binder | binding in a display sort
1 | d4r5_design_ppi_239_dldesign_0_cycle0_af2pred (protein) MGKELQKLADEANKKAKAIAKTLKENLKLAKELSPELAKEAEAAKKALAAARLTFADDLEKGKEELKAVEKDVEALKAKIEKAAA | not found
2 | d4r5_design_ppi_186_dldesign_0_cycle1_af2pred (protein) VEEVKEKAEEVLKKATEAMKAAKTVEEVRKIRREGHKELRKLGEEGTPESKEIAYKYIEKLNEAAADAISKLL | not found
3 | d4r5_design_ppi_48_dldesign_0_cycle1_af2pred (protein) KAEELLKKGEELMEEGINSENKEEGEKKVKEGAVYYKEGLIEKNPEEPVSEQVKKAKEIYEKYEKELKEKHEKK | not found
4 | d4r5_design_ppi_64_dldesign_0_cycle1_af2pred (protein) AAAGTATAETIVNLREAEHILKLLEKNKNIPKEQAEVFIKDSEEIIKEVEEALKKGLVSKELAEKALEAAKKALEAAKKAYKK | not found
5 | d4r5_design_ppi_251_dldesign_0_cycle1_af2pred (protein) MEKLKEIEEAAKKKLEEGAKKGEEAFKKAITEANLLAASDPEYSKEARAAVKKLAKEKKKELEEKKKKEEEEKKLK | not found
6 | d4r5_design_ppi_302_dldesign_0_cycle0_af2pred (protein) SEAEKLYAEALQYANIAKSAYEVNKEAGKEEYKEAKKYVEKLKEVDPEKGEEAEKEVEEKKAEAEKEYEKK | not found
7 | d4r5_design_ppi_284_dldesign_0_cycle1_af2pred (protein) AAAEVQAKLEAAAKKAEELAKDPALKEAAEAAAKALTAAKSLPPEEAAPALVATNNALQDARFEATEKAFK | not found
8 | d4r5_design_ppi_300_dldesign_0_cycle0_af2pred (protein) SEVEEKAKKLVKEAAESTPEEAKKKGREVVELAKEHPEVAPVAAKAADEAAEVAKKKDKEVYIILAKTSAQLDAIAA | not found
9 | d4r5_design_ppi_343_dldesign_0_cycle1_af2pred (protein) GEEEEKKKKLNELQDEAAEAIGEVYLEAKKTGELELAKEVSKKVRKALKDPEEAKKAIEEAKKEAKKLKKKL | not found
10 | d4r5_design_ppi_63_dldesign_0_cycle1_af2pred (protein) SLAEEAEKKLKEYAALRIEAGDLSEEEAKKTFKEIAKEAKELAKKLEADPNAKEVAKKAKKLAGAAESAAKAIEKA | not found
11 | d4r5_design_ppi_307_dldesign_0_cycle0_af2pred (protein) SAEKKAREESEKLREELRKKKEEAIARVKAYLAEKAKKDPSKAAEYEAKAKEVEAGGSGTATAALKEVKAEEAAEAAAKAAAA | not found
12 | d4r5_design_ppi_122_dldesign_0_cycle1_af2pred (protein) DAEKIAKADKLMEEAKKLAATGKKRKEALEKYKEAAALYAEVDPALAKEAIAKGQEALSEGRENEAEKRLK | not found
13 | d4r5_design_ppi_292_dldesign_0_cycle1_af2pred (protein) SMAKELSEALREAVRAAREAVETRGEEVKEEMVELVYKAFDSDLEETKKIAEEIKRRAEEAREERRRRLE | not found
14 | d4r5_design_ppi_142_dldesign_0_cycle0_af2pred (protein) MEEKRLEALKSQVEHAGEAAEKYGKELGEEEVKKARELKEKALKASAEEARELLKELRKFGKELKKKVEAKKAA | not found
15 | d4r5_design_ppi_255_dldesign_0_cycle0_af2pred (protein) SEVEETKKKLAEASAELSELAAEADANPALAAAGKLAREALKKARELGKEGEENPEKALELYKKALEYAEKALKEVKALIEKAK | not found
16 | d4r5_design_ppi_186_dldesign_0_cycle0_af2pred (protein) LEEVKEKAKEILEKAEKEMKAAKKVSEVNEIRRKGLKELAELGKSSSPEGKKIAYEKREELIEAAGEAMAKKL | not found
17 | d4r5_design_ppi_205_dldesign_0_cycle1_af2pred (protein) GEEEAKKAKEKAKKEAKELTDLVDEVAALSGAEAARAYAEKRAKNLVEKAAKEGPEAEKAAKEAAEKILKRAEEIAKAEA | not found
18 | d4r5_design_ppi_53_dldesign_0_cycle0_af2pred (protein) MKEKQEEARNDAIIESAKMAGAKNPEIGKLLKKATELTLENEEGKEEAKKLIEEVAKKGEEDTAKKLEKAVEALVKKKKEEEKKKK | not found
19 | d4r5_design_ppi_320_dldesign_0_cycle1_af2pred (protein) ATPEEQKKESDYFKEVQKLAKEKAEAAAADPEAKQLALNLPLAAADPEEGKKVAAQVDKRLAALKAAKAAAAA | not found

Row | Binder | binding in a display sort
20 | d4r5_design_ppi_332_dldesign_0_cycle1_af2pred (protein) DVEALVAEAVALIAGDPADAPAARAAAEAAAAALLDATLDDPAAVALLEALAAAAAANPHMADVAATLAKALATAKKIVADQKEATS | not found
21 | d4r5_design_ppi_73_dldesign_0_cycle0_af2pred (protein) MKAVEELKERAKRRLKEAEEKHKENPLKGAAQAYAAAEYVKNFAEAAAKKYPEYKEELLAAGKEYAKELEEKAKEFEEEAKKLA | not found
22 | d4r5_design_ppi_266_dldesign_0_cycle1_af2pred (protein) GEEAKKALELAKKAVEEAKRGLALAKAGKLEEAAKELQKARELMAEALALGKKNPEVLEEVKKLAKEVKELIREAMEEAKKHR | not found
23 | d4r5_design_ppi_347_dldesign_0_cycle1_af2pred (protein) GREEEAKRVAEVILERLKDPKAQEAAKKTGEAGKAFLEAYELYKKDREAGIEYLAKEILKNPSWAQDFRENYAEEEAK | not found
24 | d4r5_design_ppi_66_dldesign_0_cycle1_af2pred (protein) GAAEEAAKKAKEEADKAIEAAKKGEKEGAEALLKAAKKLAEAAQKALEAAAEYPEKREEFLKLAKELRKAAKEAEEKAKAEIEAKKKA | not found
25 | d4r5_design_ppi_305_dldesign_0_cycle1_af2pred (protein) KEKEMKKEVKKALEEAKKAAEEAIKSGDVKKLKEAAVKAQEAATVAKYIASKAKDKEVKKEAKKAAKEALELAKKVAEEAKKAE | not found
26 | d4r5_design_ppi_307_dldesign_0_cycle1_af2pred (protein) GAREKAREESEKIRKELREKKKEAVAYVEAYLKKKAEANPEYAAEYEAKAEKVRNGGSGTATKALKEVKAEEAAEAAAKAAAA | not found
27 | d4r5_design_ppi_147_dldesign_0_cycle0_af2pred (protein) SITERAKLAAEATRAAHRAEAAAKELIKLGGDKKEAEKLRKEAKKALEKAEEAAAKPEKLEELKKETEKAKKIAEEAKKELEELKK | not found
28 | d4r5_design_ppi_196_dldesign_0_cycle0_af2pred (protein) ALAEAVAAAAEAAAEAAKKNEVTKPIAEKLEEISKKAKELAKEAKENPELKEKAEKEAEKLREELKKLREEAKKLIAEKKAEEAAKA | not found
29 | d4r5_design_ppi_197_dldesign_0_cycle1_af2pred (protein) GKVEKEVKAAAEKAKKLVEEAKKLAESGDKETAKEGMKLAEEALKLAREAGKKAKKAGVKEELVKELEKLAEEAIEVRLDGLEVLAK | not found
30 | d4r5_design_ppi_305_dldesign_0_cycle0_af2pred (protein) MEEKLKKEVEEALKKAEKAAKEAKASGDVKALKEAAMKANEAAAEARAYAAKSKDKETKKFAEEAAKKALELAKETVEAAKKAA | not found
31 | d4r5_design_ppi_288_dldesign_0_cycle0_af2pred (protein) MTKAENAAKILEYAAEADALGDKETAKKLRELAKKAREATAEEAKKLAKEAEKLLKEAEEKKEKEEKEEKEKKEEEEKK | not found
32 | d4r5_design_ppi_292_dldesign_0_cycle0_af2pred (protein) MKAKETAKALREAVKAAQEAVKAKGEEVKPEMSKLLEEAASSDAEETKKIAEEIKKKAKEVKEEKKKEEE | not found
33 | d4r5_design_ppi_312_dldesign_0_cycle1_af2pred (protein) DFEEAKKKAEEALKKLEELAKELGEEGKKLYEYAKKKFEKYSDDAASVEAAYYIIKGAYKKAEELLKEKKEKKKKEE | not found
34 | d4r5_design_ppi_147_dldesign_0_cycle1_af2pred (protein) SVQERARLAAKATRAAHKAKVAAKKIIELGGDKEKAKKLAKEAEKALEKAEEAMADPSKLEELKKATEEAEKLAKEALKEYEKLLA | not found
35 | d4r5_design_ppi_185_dldesign_0_cycle1_af2pred (protein) NEEALKKALEEAKKLVEEAGKKAGPEVQEKADRLIKVSERKRKLDPEAGALQGIFGAKGLEPDIDKELAKKIIEAFKKALELA | not found
36 | d4r5_design_ppi_337_dldesign_0_cycle0_af2pred (protein) SHYEKAREYVKKAIKALKEGKEKEAKEYAKKAAEEIAKTDAEKAREIAKEMRKGVKEVGAGKVGGEMVALIQEARAEAAARNS | not found
37 | d4r5_design_ppi_266_dldesign_0_cycle0_af2pred (protein) HMLKKLALEKAKEALEKAKEGLKLAKEGKLEEAAKKLQEARELKAEALSLGKKEKSIKKIIEEKAKEVKKIIKEAQKEAKKKK | not found
38 | d4r5_design_ppi_153_dldesign_0_cycle0_af2pred (protein) LLEEVKKLSEEALKLAKEAKETGSEELREKAREKAKEALELGKKDPEALKIASEATQKMLEIWAEGKAKKNK | not found
